# About 79,000 compounds went through this panel and 15% of them were active in at least one assay; those are over-represented in the sample as a whole. Values without a mark were called inactive. The source made the active and inactive calls. No stated cut-off is given here; in the data, active means growth inhibition above about 70%; inactive means the rest.
# Assay: NCI Yeast Anticancer Drug Screen. Data for the mec2-1 strain (AID 157)
# Conditions: S. cerevisiae mec2-1 strain, at 11.0 µM, hits give high values
# Procedure, shortened: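 Compounds were applied to mec2-1 yeast cells. Their growth was then compared with that of vehicle-treated cultures to give growth inhibition.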
row,Compound,growth inhibition
1,O=CC=C(c1ccccc1)c1ccccc1,0%
2,FC(F)(F)c1nc2nc(Cl)c(Cl)nc2n1CCCN1CCOCC1,12%
3,BrCC[P+](c1ccccc1)(c1ccccc1)c1ccccc1,14%
4,N#CSc1ccc(S(N)(=O)=O)cc1,-37%
5,O=[N+]([O-])c1ccc2nc3ccccc3cc2c1,8%
6,O=C(NC(Nc1ccc(F)c(Cl)c1)(C(F)(F)F)C(F)(F)F)C(C(F)(F)F)C(F)(F)F,74% (active)
7,O=C(/C=C\c1ccc(Cl)cc1Cl)c1cccs1,1%
8,O=C(NCCCCNCCCNC(=O)c1cc(-c2ccccc2)nc2ccccc12)c1cc(-c2ccccc2)nc2ccccc12,-4%
9,NC(=NCc1ccccc1)N/N=C\c1ccnc2ccccc12,-1%
10,CCCCN(CCCC)CCSc1ccc(Cl)cc1,-7%
11,COc1cc(C2C3=C(COC3=O)Oc3cc4c(cc32)OCO4)ccc1O (stereo not drawn),-3%
12,C#CCCCc1ccccc1,-41%
13,CCc1ccc(NS(=O)(=O)c2ccccc2)c([N+](=O)[O-])c1,14%
14,COc1ccc(C2c3cc4c(cc3OC(C)(O)C2C)OCO4)c(OC)c1 (stereo not drawn),9%
15,COC(=O)c1ccc(CCC2=CC(=O)C(Br)=CC2=O)cc1,-12%
16,NNC(=O)CCc1ccc2ccc3ccccc3c2c1,0%
17,Cn1c2ccccc2c(=O)c2cc(NC(=O)CCCCC(=O)Nc3ccc4c(c3)c(=O)c3ccccc3n4C)ccc21,2%
18,CC(CC(C)(C)[N+](C)(C)C)[N+](C)(C)C (stereo not drawn),-4%
19,CC1CCN(CCC(=O)c2ccc(Cl)cc2)CC1,3%
20,CCCCCCCCCCCCCCC(C(=O)[O-])[n+]1ccccc1 (stereo not drawn),-7%

row,Compound,growth inhibition
1,CNC1C(OC2C(OC3C(O)C(O)C(N=C(N)N)C(O)C3N=C(N)N)OC(C)C2(O)CO)OC(CO)C(O)C1O (stereo not drawn),-3%
2,O=C(O)c1ccccc1-c1ccccc1C(=O)Nc1ccc2c(c1)Cc1ccccc1-2,22%
3,O=[N+]([O-])c1cccc2nc3ccccc3c(NCCCN3CCOCC3)c12,98% (active)
4,C=CC(C)(O)CCC1C(=C)C(O)CC2C(C)(C)CCCC12C (stereo not drawn),-10%
5,CN1c2ccc(Cl)cc2C(=O)NC1c1ccc([N+](=O)[O-])s1 (stereo not drawn),14%
6,[O-][n+]1c2ccc(O)cc2nc2ccc(Br)cc21,25%
7,O=C1c2ccccc2-c2nc3ccccc3nc21,-41%
8,CCCCN1C(=O)N(c2ccc(OCC)cc2)C2N(CCCC)C1C(C)(C)C2(C)C (stereo not drawn),-5%
9,CO[C@H]1C[C@](C)(O)Cc2cc3c(c(O)c21)C(=O)c1c(O)cc2c(c1C3=O)O[C@@H]1O[C@@]2(C)[C@H](O)[C@@H](N(C)C)[C@@H]1O,-21%
10,COc1cc2c(cc1[N+](=O)[O-])C(=O)C(Br)(Br)CCC2,99% (active)
11,O=C1OC(CCl)CN1/N=C/c1ccc([N+](=O)[O-])o1 (stereo not drawn),0%
12,CN(C)CCOc1ccc2c(c1)C/C(=C/c1ncc([N+](=O)[O-])n1C)C2=O,53%
13,CCCCCCCCCCCCCCCCCCN(C)CC(COP(=O)([O-])OCC[N+](C)(C)C)OC (stereo not drawn),94% (active)
14,CC(C)c1ccccc1NC(=O)/C(Cl)=C(\Cl)C(=O)O,1%
15,O=[N+]([O-])C(=C(Sc1ccccc1)Sc1ccccc1)C(Cl)=C(Cl)Cl,37%
16,C(=C\c1ccccc1)/COc1ccccc1C(N1CCOCC1)n1nc2ccccc2n1 (stereo not drawn),-1%
17,O=C1C(Nc2ccccc2)=C(Oc2ccccc2)C(=O)c2ccccc21,6%
18,CCN(CC)CCN1C(=O)c2cccc3cc(OC)cc(c23)C1=O,-12%
19,CN(C)Cc1cc(N=Nc2ccc(Cl)cc2)cc(CN(C)C)c1O,16%

# Same assay, conditions: S. cerevisiae mec2-1 strain, at 33.0 µM, hits give high values
row,Compound,growth inhibition
1,O=CC=C(c1ccccc1)c1ccccc1,20%
2,FC(F)(F)c1nc2nc(Cl)c(Cl)nc2n1CCCN1CCOCC1,16%
3,BrCC[P+](c1ccccc1)(c1ccccc1)c1ccccc1,95% (active)
4,N#CSc1ccc(S(N)(=O)=O)cc1,-2%
5,O=[N+]([O-])c1ccc2nc3ccccc3cc2c1,27%
6,O=C(NC(Nc1ccc(F)c(Cl)c1)(C(F)(F)F)C(F)(F)F)C(C(F)(F)F)C(F)(F)F,97% (active)
7,O=C(/C=C\c1ccc(Cl)cc1Cl)c1cccs1,10%
8,O=C(NCCCCNCCCNC(=O)c1cc(-c2ccccc2)nc2ccccc12)c1cc(-c2ccccc2)nc2ccccc12,56%
9,NC(=NCc1ccccc1)N/N=C\c1ccnc2ccccc12,7%
10,CCCCN(CCCC)CCSc1ccc(Cl)cc1,-8%
11,COc1cc(C2C3=C(COC3=O)Oc3cc4c(cc32)OCO4)ccc1O (stereo not drawn),-4%
12,C#CCCCc1ccccc1,31%
13,CCc1ccc(NS(=O)(=O)c2ccccc2)c([N+](=O)[O-])c1,27%
14,COc1ccc(C2c3cc4c(cc3OC(C)(O)C2C)OCO4)c(OC)c1 (stereo not drawn),15%
15,COC(=O)c1ccc(CCC2=CC(=O)C(Br)=CC2=O)cc1,-12%
16,NNC(=O)CCc1ccc2ccc3ccccc3c2c1,2%
17,Cn1c2ccccc2c(=O)c2cc(NC(=O)CCCCC(=O)Nc3ccc4c(c3)c(=O)c3ccccc3n4C)ccc21,13%
18,CC(CC(C)(C)[N+](C)(C)C)[N+](C)(C)C (stereo not drawn),2%
19,CC1CCN(CCC(=O)c2ccc(Cl)cc2)CC1,17%
20,CCCCCCCCCCCCCCC(C(=O)[O-])[n+]1ccccc1 (stereo not drawn),-2%

row,Compound,growth inhibition
1,CNC1C(OC2C(OC3C(O)C(O)C(N=C(N)N)C(O)C3N=C(N)N)OC(C)C2(O)CO)OC(CO)C(O)C1O (stereo not drawn),10%
2,O=C(O)c1ccccc1-c1ccccc1C(=O)Nc1ccc2c(c1)Cc1ccccc1-2,64%
3,O=[N+]([O-])c1cccc2nc3ccccc3c(NCCCN3CCOCC3)c12,99% (active)
4,C=CC(C)(O)CCC1C(=C)C(O)CC2C(C)(C)CCCC12C (stereo not drawn),4%
5,CN1c2ccc(Cl)cc2C(=O)NC1c1ccc([N+](=O)[O-])s1 (stereo not drawn),93% (active)
6,[O-][n+]1c2ccc(O)cc2nc2ccc(Br)cc21,49%
7,O=C1c2ccccc2-c2nc3ccccc3nc21,50%
8,CCCCN1C(=O)N(c2ccc(OCC)cc2)C2N(CCCC)C1C(C)(C)C2(C)C (stereo not drawn),-5%
9,CO[C@H]1C[C@](C)(O)Cc2cc3c(c(O)c21)C(=O)c1c(O)cc2c(c1C3=O)O[C@@H]1O[C@@]2(C)[C@H](O)[C@@H](N(C)C)[C@@H]1O,-4%
10,COc1cc2c(cc1[N+](=O)[O-])C(=O)C(Br)(Br)CCC2,100% (active)
11,O=C1OC(CCl)CN1/N=C/c1ccc([N+](=O)[O-])o1 (stereo not drawn),7%
12,CN(C)CCOc1ccc2c(c1)C/C(=C/c1ncc([N+](=O)[O-])n1C)C2=O,88% (active)
13,CCCCCCCCCCCCCCCCCCN(C)CC(COP(=O)([O-])OCC[N+](C)(C)C)OC (stereo not drawn),99% (active)
14,CC(C)c1ccccc1NC(=O)/C(Cl)=C(\Cl)C(=O)O,7%
15,O=[N+]([O-])C(=C(Sc1ccccc1)Sc1ccccc1)C(Cl)=C(Cl)Cl,46%
16,C(=C\c1ccccc1)/COc1ccccc1C(N1CCOCC1)n1nc2ccccc2n1 (stereo not drawn),86% (active)
17,O=C1C(Nc2ccccc2)=C(Oc2ccccc2)C(=O)c2ccccc21,3%
18,CCN(CC)CCN1C(=O)c2cccc3cc(OC)cc(c23)C1=O,-14%
19,CN(C)Cc1cc(N=Nc2ccc(Cl)cc2)cc(CN(C)C)c1O,14%
